Experimental findings from PubChem BioAssay AID504339 (National Center for Advancing Translational Sciences (NCATS), 2011) are described below.

SMILES strings stand for the structures. About 17,000 (4.4%) of roughly 390,000 compounds were called active. Not shown: some 8% with an inconclusive outcome. This excerpt belongs to a sample that is enriched for actives. Values without a mark were called inactive. The call rests on the fitted dose curve; in most records, active means well fitted inhibition curve with a large enough effect; inconclusive means small, poorly fitted or top-dose-only effect; inactive means no such curve, though single readings can be large or run the other way.
On the % scale 0 is the no-effect control and ±100 the full control effect; potency means the concentration at half of the fitted maximal effect.

In this assay the target is Lysine-specific demethylase 4A (Homo sapiens) (UniProt O75164). The assay can be described thus: qHTS Assay for Inhibitors of JMJD2A-Tudor Domain. Further: nearly all actives have a fitted effect of over 50% in size. The note with it: AlphaScreen JMJD2A-Tudor / H3K4me3 peptide binding; series mostly up to 114 µM; activity change, negative = inhibition: at the top concentration.
Lysine-specific demethylase 4A (Homo sapiens), sequence (O75164 whole entry, looked up, the tested form may be a part): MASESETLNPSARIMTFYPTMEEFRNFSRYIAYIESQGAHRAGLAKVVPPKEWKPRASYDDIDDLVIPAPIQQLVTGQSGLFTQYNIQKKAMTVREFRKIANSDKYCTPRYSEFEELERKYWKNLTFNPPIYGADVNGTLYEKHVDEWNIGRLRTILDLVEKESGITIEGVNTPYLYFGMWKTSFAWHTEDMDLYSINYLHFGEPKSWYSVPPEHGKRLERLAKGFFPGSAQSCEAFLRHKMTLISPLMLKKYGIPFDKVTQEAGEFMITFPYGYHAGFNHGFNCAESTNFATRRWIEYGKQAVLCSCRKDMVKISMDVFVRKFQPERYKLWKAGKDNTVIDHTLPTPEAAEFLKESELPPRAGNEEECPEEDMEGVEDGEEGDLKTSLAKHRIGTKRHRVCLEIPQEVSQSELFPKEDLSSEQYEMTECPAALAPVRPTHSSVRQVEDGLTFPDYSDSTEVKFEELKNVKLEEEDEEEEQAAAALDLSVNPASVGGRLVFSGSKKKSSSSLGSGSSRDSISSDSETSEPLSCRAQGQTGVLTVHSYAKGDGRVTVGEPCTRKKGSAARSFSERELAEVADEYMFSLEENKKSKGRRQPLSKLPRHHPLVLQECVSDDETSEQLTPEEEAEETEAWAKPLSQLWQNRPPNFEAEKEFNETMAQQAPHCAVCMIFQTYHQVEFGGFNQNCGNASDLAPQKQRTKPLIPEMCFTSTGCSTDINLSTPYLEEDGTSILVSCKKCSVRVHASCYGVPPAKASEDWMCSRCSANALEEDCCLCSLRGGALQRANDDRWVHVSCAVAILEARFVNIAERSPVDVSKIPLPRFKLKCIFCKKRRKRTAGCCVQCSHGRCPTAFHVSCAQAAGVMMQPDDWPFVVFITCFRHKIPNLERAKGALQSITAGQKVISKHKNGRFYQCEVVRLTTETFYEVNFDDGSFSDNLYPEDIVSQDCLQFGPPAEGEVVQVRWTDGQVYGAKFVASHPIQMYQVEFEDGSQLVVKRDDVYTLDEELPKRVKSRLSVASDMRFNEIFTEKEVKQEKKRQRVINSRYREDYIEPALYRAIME
Turning to `O=C(NC1CCN(C(=S)Nc2ccc(Cl)cc2)CC1)C1CCCCC1`, the “activity change, negative = inhibition” value was -8.8%. As to `Cc1cc(NC(=O)CCC(=O)N(CC(=O)NCC2CCCO2)c2ccccc2C)no1` (stereo unspecified), the “activity change, negative = inhibition” value is 2.52%.

`CC1=C(c2ccc(C)c(C)c2)S(=O)(=O)NC1=NCc1ccccc1Cl`: the “activity change, negative = inhibition” value was -22.5%. The same measure, in the same setting: to `CC1(C)SC2c3ccccc3C(=O)N2[C@@H]1C(=O)NCc1ccco1` (stereo partly specified) belongs -15.6%; to `CCC(C)[C@@H](C(=O)N1CCNCC1)n1cc(CCCCN)nn1` (stereo partly specified), -14.4%. With `Cc1ccc(CN2C(=O)SC(Nc3ccccc3)C2=O)cc1` (stereo unspecified), the “activity change, negative = inhibition” value was 14.8%. Still for that read-out and setting: next, `COc1ccc(-c2c(C)c3ccc(O)c(CN4CCCC4)c3oc2=O)cc1OC`: -2.9%. Take `COc1ccc(-c2noc(CSc3nnc(-c4ccccc4)n3-c3ccc(F)cc3)n2)c(OC)c1`: the “activity change, negative = inhibition” value was -32.3%. Regarding `O=C(/C=C/c1ccccc1[N+](=O)[O-])OCC(=O)N1CCCC1`, the “activity change, negative = inhibition” value was 10.1%.

Consider `Cc1ccc(-n2nc(CO)c(C(=O)NCCc3ccccc3)n2)cc1`, for which the “activity change, negative = inhibition” value was -23.3%. Consider `COc1ccc(N(C)C(=O)C2CCN(S(=O)(=O)c3cc(Br)cc4c3N(C(C)=O)CC4)CC2)cc1`, for which the “activity change, negative = inhibition” value was -15%.

For the molecule `Cc1ccc(-n2ncc3c(=O)n(Cc4cccc(C(F)(F)F)c4)cnc32)cc1C`, the “activity change, negative = inhibition” value was 0.336%. As to `O=C(N/N=C/c1cc(Cl)cc([N+](=O)[O-])c1O)C(O)(c1ccccc1)c1ccccc1`, the Potency is 50.1 µM (active).

Regarding `COc1cccc(NC(=O)N(Cc2cn(C)c3ccccc23)C2CCCCCC2)c1`, the “activity change, negative = inhibition” value is -33.3%. On the same count and under the same terms, next, `COc1ccccc1-c1noc(CSc2nnc(-c3ccccc3)n2-c2ccc(C)c(C)c2)n1`: -33.7%; `Cc1c(C)c(C)c(S(=O)(=O)NCCc2ccccn2)c(C)c1C`: -7.58%. With `O=[S+]([O-])(c1ccc(OC(F)(F)F)cc1)N1CCN([S+](=O)([O-])c2ccc3c(c2)OCCO3)CC1`, the “activity change, negative = inhibition” value was -25.3%.

Turning to `O=C(NCCCN1CCOCC1)c1ccc2c(c1)N(Cc1cccc(F)c1)C(=O)c1ccccc1S2`, the “activity change, negative = inhibition” value was 0.389%. With `O=S(=O)(c1ccccc1)N1CCc2ccccc21`, the “activity change, negative = inhibition” value was 11.8%.

For `COc1cccc(/C=N/Nc2ccc(S(=O)(=O)Nc3ccccc3C(=O)O)cc2[N+](=O)[O-])c1O`, the Potency was 44.7 µM (active). Regarding `OCCNCc1cccc(OCc2ccccc2Cl)c1`, the “activity change, negative = inhibition” value was 1.38%.

On to `CC1CCCCN1S(=O)(=O)CCNC(=O)c1ccccc1` (stereo unspecified), for which the “activity change, negative = inhibition” value was -2.72%. In the case of `CCN(CC)CCNC(=O)c1cc2c(=O)oc3ccc(C)cc3c2s1`, the “activity change, negative = inhibition” value was 5.72%.

Regarding `COc1ccc(Cl)cc1NC(=O)CCn1c(=O)c2cccn2c2ccccc21`, the “activity change, negative = inhibition” value was -13.8%. Turning to `COc1ccc(-n2c(SCC(=O)Nc3ccc(Cl)c(C)c3)nc3n[nH]c(C)c3c2=N)cc1`, the “activity change, negative = inhibition” value is -14%.

In the case of `COc1cccc(N2CCN(c3ccc4nnc(CCC(=O)N5CCN(C)CC5)n4n3)CC2)c1`, the “activity change, negative = inhibition” value was -5.26%. Turning to `O=C(NC1CC(=O)N(c2ccc(F)cc2)C1)c1ccc(S(=O)(=O)N2CCCC2)cc1` (stereo unspecified), the “activity change, negative = inhibition” value was -5.52%.

Regarding `O=C1CC(c2ccccc2)CC2=C1C(c1ccco1)n1nc(C(F)(F)F)nc1N2` (stereo unspecified), the “activity change, negative = inhibition” value is -27.7%. As to `Cc1ccc(Oc2c(C(F)(F)F)oc3c(CN4CCCCC4)c(O)ccc3c2=O)cc1`, the “activity change, negative = inhibition” value is -11.8%. On to `O=S(=O)(N/N=C\c1cccn1-c1ccccc1)c1ccc2ccccc2c1`, for which the Potency is 50.1 µM (active).

Take `O=C1c2ccccc2C(=O)N1CCCc1nc(-c2ccccc2)no1`: the “activity change, negative = inhibition” value is 11.5%. Consider `CCCOc1ccc(C(=O)Nc2ccc3oc(-c4cccc(Cl)c4Cl)nc3c2)cc1`, for which the “activity change, negative = inhibition” value is -1.63%.

Take `COc1ccc(-c2c(C)c3ccc(O)c(CN4CCN(C)CC4)c3oc2=O)cc1OC`: the “activity change, negative = inhibition” value was -13.6%.

For `CCCOc1ccc(C2C(C(=O)c3ccc(C)o3)=C(O)C(=O)N2CCCn2ccnc2)cc1` (stereo unspecified), the activity change, negative = inhibition is -17.6% [at 11.4 µM].

`CCn1c2ccccc2c2cc(NC(=O)CNC)ccc21`: the Potency was 1 µM (active).

As to `CCOc1ccccc1N1C(=O)CC(Sc2nccc(C)n2)C1=O` (stereo unspecified), the “activity change, negative = inhibition” value was 10.5%. On the same count and under the same terms, to `Cc1n[nH]c(=O)n1-c1ccc(Oc2ccccc2)cc1` belongs -11%. In the case of `CCC(=O)c1ccc(OCC(=O)Nc2ccc(N3CCCCC3)cc2)cc1`, the “activity change, negative = inhibition” value is -7.05%. For `COc1cccc(C(=O)NC2=NC(c3ccc(N(C)C)cc3)CC(=O)N2)c1` (stereo unspecified), the “activity change, negative = inhibition” value was -21.2%. On the same count and under the same terms, to `CCOc1cccc(C(=O)Nc2nnc(S(=O)(=O)N(C)c3ccc(C)cc3)s2)c1` belongs 5.92%.

`CCn1c(-c2ccncc2)n[nH]c1=S`: the Potency was 10 µM (active). As to `O=C(CCCCn1c(=O)c2ccccc2n(CC(=O)Nc2cccc(C(F)(F)F)c2)c1=O)NCc1ccc2c(c1)OCO2`, the “activity change, negative = inhibition” value was -16.7%. With `O=C(CN1C(=O)S/C(=C\c2ccccc2F)C1=O)NCCCn1ccnc1`, the “activity change, negative = inhibition” value was -14.5%. The same measure, in the same setting: next, `CCOC(=O)c1cccc(NC(=O)c2ccc(F)cc2F)c1`: -3.6%. Regarding `CCOc1ccc(-n2c(O)c(/C=N/Nc3nnc(C)c(=O)[nH]3)c3ccccc3c2=O)cc1`, the Potency was 28.2 µM (active). As for `CC/C=C/C(=O)N1CC2(CC(c3cccc(NC(=O)CC)c3)=NO2)C[C@H]1C(N)=O` (stereo partly specified), the “activity change, negative = inhibition” value was -15.5%.

For the molecule `O=C(NCc1ccc2c(c1)CCN2C(=O)c1ccccc1)Nc1cc(F)ccc1F`, the “activity change, negative = inhibition” value is -25.3%.

Turning to `CC(C)(C)OC(=O)N1CCC(c2c(C(=O)N3CCc4ccccc4C3)cnn2-c2ccc(F)cc2)CC1`, the “activity change, negative = inhibition” value is -18.4%.

On to `Cc1ccccc1OCc1nc2c3cnn(-c4ccccc4F)c3ncn2n1`, for which the “activity change, negative = inhibition” value is 1.74%. For the molecule `Cc1ccc2nc(COc3cccc(NC(=O)c4cccc(Cl)c4)c3)cc(=O)n2c1`, the “activity change, negative = inhibition” value was -13.3%. As to `CCCN(CCC)c1nc2c(C)cccn2c(=O)c1/C=C1/SC(=S)N(Cc2ccco2)C1=O`, the Potency is 35.5 µM (active). `CCOc1cccc(-c2nnc(SCC(=O)NC3CC3)n2C)c1`: the “activity change, negative = inhibition” value was -3.03%. For `CCOC(=O)C1Sc2[nH]c(=O)sc2C(c2ccc(Cl)cc2)C1C(=O)OCC` (stereo unspecified), the Potency is 50.1 µM (active).

As to `Cc1ccc(-c2nc3ccccn3c2Nc2c(C)cccc2C)o1`, the Potency is 50.1 µM (active). Regarding `O=C(NC1CC(=O)N(c2ccc(F)cc2)C1)c1cccs1` (stereo unspecified), the “activity change, negative = inhibition” value is 1.62%. For `COc1ccccc1N1CCN(Cc2ccc(OC)c3ccccc23)CC1`, the Potency is 3.16 µM (active). Consider `O=C(Cn1ncc2c3ccccc3n(Cc3ccccc3)c2c1=O)NC1CCCCCC1`, for which the “activity change, negative = inhibition” value is -9.73%. Turning to `CCCCN1C(=O)C(C)=C(C)C1OCCc1ccc(OC)c(OC)c1` (stereo unspecified), the “activity change, negative = inhibition” value was -2.62%. Turning to `Cc1ccc(S(=O)(=O)N2CCN(S(=O)(=O)N3CCOCC3)CC2)cc1`, the “activity change, negative = inhibition” value was -9.43%. Same read-out and setting: to `COc1cccc(CN2CCc3nc(SCC(=O)Nc4ccccc4)[nH]c(=O)c3C2)c1` belongs -12.3%; to `CCN1CCN(C(=O)N[C@@H](C(=O)N[C@@H]2C(=O)N3C(C(=O)O)=C(CSc4nnnn4C)CS[C@H]23)c2ccc(O)cc2)C(=O)C1=O`, -11%; to `COc1ccc(NC(=O)c2sc3nc(-c4cc5cccc(OC)c5oc4=O)[nH]c(=O)c3c2C)cc1`, -15.1%. On to `CCOC(=O)c1ccccc1CN1C(=O)c2ccccc2S1(=O)=O`, for which the “activity change, negative = inhibition” value is 7.12%. As for `COC(=O)CN1C(=O)C(O)=C(C(C)=O)C1c1ccc([N+](=O)[O-])cc1` (stereo unspecified), the Potency was 31.6 µM (active). Turning to `COc1ccc(C2C(C#N)=C(N)Oc3n[nH]c(C)c32)cc1CN1CCN(c2ccc(F)cc2)CC1` (stereo unspecified), the Potency was 44.7 µM (active).

Turning to `O=C(Nc1nc(-c2ccco2)c(-c2ccco2)s1)c1ccco1`, the Potency is 50.1 µM (active).
